Screening data deposited in PubChem by several laboratories.
FGF22 binding: FGF22 (human) thermal shift binding; 340,000 tested, 1.5% active; AID 651658; recombinant FGF22 thermal shift, SYPRO orange fluorescence; percent of sucrose octasulfate shift, DMSO zero; Q9HCT0; activity (Tm shift, normalised), % at 9.99 µM;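 active = mean Tm shift, scaled 0 neutral to 100 positive control, at about 1.3% or above, every replicate too, limit read from the data; inconclusive = no clear call, values can overlap the other calls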
MLL AF4-AF9 inh: inhibitors of human MLL-AF4/AF9 interaction; inhibition, % at 10 µM; P42568; AlphaScreen, biotin-AF4 peptide binding to FLAG-AF9; 350,000 tested, 0.47% active;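 active = every replicate reaching a set inhibition limit, whatever the replicate mean, cut at about 25% in these data; inconclusive = mean inhibition reaches that limit but some replicates miss it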;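 note: 0% = plate neutral control median and 100% = total signal loss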
Target sequence (P42568 whole entry, looked up): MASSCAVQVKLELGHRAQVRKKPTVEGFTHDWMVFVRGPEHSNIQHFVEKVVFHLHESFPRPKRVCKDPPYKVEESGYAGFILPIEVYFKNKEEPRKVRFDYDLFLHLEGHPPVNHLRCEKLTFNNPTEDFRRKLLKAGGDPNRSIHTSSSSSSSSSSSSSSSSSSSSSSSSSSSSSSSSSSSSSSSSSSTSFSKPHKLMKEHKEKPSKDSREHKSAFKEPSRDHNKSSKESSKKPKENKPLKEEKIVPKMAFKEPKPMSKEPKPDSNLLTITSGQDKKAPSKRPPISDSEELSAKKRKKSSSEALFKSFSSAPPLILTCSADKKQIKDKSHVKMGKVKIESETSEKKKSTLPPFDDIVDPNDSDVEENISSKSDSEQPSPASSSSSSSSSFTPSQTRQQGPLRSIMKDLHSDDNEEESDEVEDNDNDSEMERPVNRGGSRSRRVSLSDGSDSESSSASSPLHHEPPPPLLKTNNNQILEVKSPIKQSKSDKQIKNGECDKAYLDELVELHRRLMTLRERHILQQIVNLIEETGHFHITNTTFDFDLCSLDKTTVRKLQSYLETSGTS
esBAF inh: inhibitors of esBAF chromatin remodeling in mouse ES cells | reporter increase, % at 12.5 µM | 350,000 tested, 2% active | Bmi1-luciferase knock-in reporter, 24 h; 100% = twice the neutral-well signal; in the data active = activation above about 40%; inconclusive = no clear call, values can overlap the other calls;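 note: 0% = median of the plate's neutral control wells and 100% = double that signal; a rise in the Bmi1 reporter signal indicates esBAF inhibition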
SMARCA2 activ: activators of SMARCA2 function; MG213 cells, MMTV-luciferase reporter, dexamethasone, overnight; activation, % at 9.1 µM; 370,000 tested, 1% active; in the data active = activation above about 7.8%;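 note: 0% = vehicle wells and 100% = reference activator wells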
Wnt bcat act: Wnt/beta-catenin pathway activation; 300,000 tested, 1.2% active; activation, % at 9.35 µM; Wnt/beta-catenin reporter cell assay, activator, plate reader; in the data active = activation above about 30%, passing the limit was not always enough; inconclusive = no clear call, values can overlap the other calls;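 note: 0% = neutral control wells and 100% = positive control wells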
MITF TRPM1 HTS: activators of MITF-driven TRPM1 promoter activity in SK-MEL-5 cells; AID 588334; activation, % at 12.5 µM; SK-MEL-5 TRPM1-promoter luciferase, 24 h; % of positive control, neutral wells = 0; 300,000 tested, 0.75% active;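 active = mean activation of at least 80% with every replicate also reaching 80%; inconclusive = mean reaches 80% but some replicate falls short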;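 note: 0% = neutral control wells and 100% = parthenolide positive control wells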
Active calls of the source: *; ? = inconclusive; . = not tested or not shown. Compounds with a hit are over-represented: about 4.3% of the library has one in this group of screens.

SMILES | FGF22 binding | MLL AF4-AF9 inh | esBAF inh | SMARCA2 activ | Wnt bcat act | MITF TRPM1 HTS
COc1ccc2c(c1)Cc1sc(NC(=O)c3ccccc3)nc1-2 | . | . | . | 0 | 51* | 33
Cc1ccc(NC(=O)/C=C/c2ccc([N+](=O)[O-])s2)cc1 | . | . | . | 6 | 35* | -80
O=C(CC(Nc1ccccc1)C(=O)O)c1ccccc1 (stereo unspecified) | . | . | . | 4 | . | 101*
COCCn1nnnc1C(c1cccc(OC)c1OC)N1CCN(C(=O)c2ccco2)CC1 (stereo unspecified) | 0 | -6 | -7 | -3 | 3 | 3
O=C(Nc1ccc2c(c1)OCO2)N1C[C@@H]2N[C@H](C1)C2c1ccc(-c2ccccc2)cc1 (stereo partly specified) | . | 31* | . | . | . | .
C=C[C@H](OC)[C@@H](OC(=O)Nc1ccc(SC)cc1)c1ccc(OCCO)cc1 | 0 | -1 | . | . | . | .
COc1ccccc1N1CCN(C(=O)c2ccc(CSc3ccccc3)cc2)CC1 | . | . | 6 | -1 | . | 4
Cc1ccc(C2NNC(=O)C2NC(=O)c2ccccc2)cc1 (stereo unspecified) | . | . | 51* | 5 | . | 34
C[C@H](CO)N1C[C@H](C)[C@H](CN(C)C(=O)Nc2cccc3ccccc23)Oc2ccc(NC(=O)Cc3ccccc3)cc2CC1=O | -1 | 3 | -11 | . | . | .
O=C1/C(=C/c2cccnc2)SC(=S)N1Cc1ccco1 | 1 | -2 | . | -2 | 2 | -10
Cc1cccc(-n2ncc3c(N4CC(C)CC(C)C4)ncnc32)c1 (stereo unspecified) | 0 | -7 | 62* | 6 | 12 | 89*
CCOC(=O)c1c(C)[nH]c(C(=O)COC(=O)COc2ccc(OC)cc2)c1C | 44* | 0 | . | -4 | -5 | -13
COc1ccc(OC(=O)c2cc3ccccc3o2)cc1 | . | . | -5 | -2 | . | 2
Cc1ccc(NC(=O)/C=C/c2cccc(C(F)(F)F)c2)cc1 | 18* | 8 | . | -5 | -1 | 20
CCc1nc(NC(=O)NS(=O)(=O)c2ccccc2C(=O)OC)nc(OC)n1 | 43* | -12 | . | -2 | -5 | -3
C[C@@H]1CN([C@@H](C)CO)C(=O)Cc2cc(NS(C)(=O)=O)ccc2O[C@@H]1CN(C)C(=O)Nc1cccc2ccccc12 | 0 | -2 | 2 | . | . | .
COCC(=O)Nc1ccc2c(c1)[C@H]1C[C@H](CC(=O)N3CCN(C)CC3)O[C@@H](CO)[C@H]1O2 | 0 | . | 1 | . | . | .
O=C(c1cc(-c2ccc(Br)cc2)on1)N1CCOCC1 | 0 | 0 | -9 | 7 | 16 | 28
COc1cc(/C=C/CO)ccc1O[C@@H]1O[C@H](CO)[C@@H](O)[C@H](O)[C@H]1O | 0 | -1 | -2 | -3 | -1 | .
CN(C)c1cccc(/C=C2\CC3(OC(=O)c4ccccc4)CCCN2C3)c1 (stereo unspecified) | . | . | . | -3 | . | .
Cc1oc(-c2ccc(-c3ccccc3)cc2)nc1CN(CCO)C(C)C | 0 | 5 | 60* | 0 | 12 | 36
CC=Cc1ccc2n(c1=O)C[C@H]1[C@H](CO)[C@@H](C(=O)NCCN3CCCCC3)N(C(C)=O)[C@@H]21 (mixture of isomers) | . | -3 | . | . | . | .
C[C@H](NC(=O)c1ccc(Cl)cc1)C(=O)NCCc1ccc(S(N)(=O)=O)cc1 | 44* | -2 | -2 | -1 | -2 | -18
COc1ccc(NC(=O)N(C)C[C@H]2OCCCC[C@@H](C)Oc3ccc(NC(=O)Nc4ccc(C(F)(F)F)cc4)cc3C(=O)N([C@H](C)CO)C[C@@H]2C)cc1 | 0 | -1 | -2 | . | . | .
CC(C)NC(=O)c1cc(-c2cccs2)on1 | . | . | 35 | 6 | 55* | .
CC(=O)N(C)C[C@H]1Oc2ncc(C#C[C@@H](C)O)cc2C(=O)N([C@@H](C)CO)C[C@@H]1C | 0 | -3 | 5 | . | . | .
CCOC(=O)c1c(C)[nH]c(NC(=O)NNC(=O)c2ccccc2Cl)c1C | 0 | -2 | 6 | -4 | -2 | 9
CC1CCCN(C(=O)COc2ccc(NC(=O)c3cccs3)cc2)C1 (stereo unspecified) | 44* | -15 | 16 | -5 | -1 | 17
CN(C)c1ccc(C(CNC(=O)COc2ccc(Cl)cc2)N2CCCC2)cc1 (stereo unspecified) | 0 | 26* | -6 | -2 | -1 | 27
